Where “and” joins values, the source holds several entries; their conditions need not be identical. Identical values can stand only once. Records with an inconclusive call do not appear. Unmarked numbers belong to inactive results. Calls of active or inactive are those of the source. Calls come from the whole dose curve; as a rule, active = well fitted curve in the direction sought with a large enough effect; inconclusive = small, poorly fitted or top-dose-only effect, or another doubt; inactive = no such curve, though single readings can be large; an effect the other way counts as inactive or inconclusive.
% is set by controls: 0 for no effect and ±100 for the full control effect.

The first assay can be described thus: qHTS Assay for Identifying Gametocytocidal Compounds (AID 743244).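 Note: actives lower the fluorescent signal which means gametocytes are killed.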 As to conditions: P. falciparum 3D7 stage III-V gametocytes, alamarBlue, 72 h; max response: active compounds read low. In outline: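 Fluorescence at Ex 525/Em 598 nm, recorded 24 h after alamarBlue addition, reports residual metabolic activity of 3D7 gametocytes (stages III–V) following 72 h compound exposure at 37 °C, 5% CO2.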
(In qHTS, concentration-response curves come from the screen itself.)
For `Cc1c(N(C)C)c(=O)n(-c2ccccc2)n1C`, the max response is -4.29%.

Consider `COC(=O)c1ccc(O)cc1`, for which the max response is -9.3%.

On to `CCCCCC(N)=O`, for which the max response is 2.77%.

With `CCCCOC(=O)c1ccc(N)cc1`, the max response was -1.98%.

Regarding `CC(=O)N(CC(O)CO)c1c(I)c(C(=O)NCC(O)CO)c(I)c(C(=O)NCC(O)CO)c1I` (configuration not stated), the max response was -11.4%.

On to `CCCNC(C)(C)COC(=O)c1ccccc1`, for which the max response is 5.84%.

With `CN/C(=C\[N+](=O)[O-])NCCSCc1csc(CN(C)C)n1`, the max response was 18.9%.

`O=C(O)CCCCC1CCSS1` (configuration not stated): the max response is 3.67%.

As to `CCCC(O)C(CC)CO` (configuration not stated), the max response is 0.642%.

With `Cc1cccc(Nc2ccccc2C(=O)O)c1C`, the max response was 4.7%.

`CC(N)CCCC(C)(C)O` (configuration not stated): the max response was -9.78%.

Consider `CC(=O)OCC(COC(C)=O)OC(C)=O`, for which the max response was 41.8%.

With `O=C(OOC(=O)c1ccccc1)c1ccccc1`, the max response was -8.14%.

For the compound `C=CCNC(N)=S`, the max response was 5.17%.

As to `CC[N+](CC)(CC(=O)Nc1c(C)cccc1C)Cc1ccccc1`, the max response was 7.32%.

Consider `Cc1cc(C)nc(NS(=O)(=O)c2ccc(N)cc2)n1`, for which the max response is -2.99%.

With `O=C(c1ccccc1)C(O)c1ccccc1` (configuration not stated), the max response is 0.61%.

On to `O=C1c2cccc(O)c2C(=O)c2c(O)cccc21`, for which the max response was 2.37%.

For the compound `COc1ccc(O)cc1`, the max response is -2.64%.

`Cc1c(C(=O)NCCO)[n+](=O)c2ccccc2n1[O-]`: the max response was 6.22%.

In the case of `CC(=O)Nc1cccc(O)c1`, the max response is 5.77%.

On to `CC(=O)Nc1ccccc1`, for which the max response was 9.51%.

For the compound `Cc1ccc(C(C)C)c(O)c1`, the max response is 22.6%.

As to `CC1CC(OC(=O)c2ccccc2O)CC(C)(C)C1` (configuration not stated), the max response was -1.2%.

As to `Cc1cc(O)cc(C)c1Cl`, the max response was -2.6%.

Consider `CC(=O)Nc1ccc(C(=O)O)cc1`, for which the max response was 7.86%.

`CC(=O)NS(=O)(=O)c1ccc(N)cc1`: the max response was 2.53%.

Turning to `C[N+](C)(C)CC(O)CC(=O)[O-]` (configuration not stated), the max response is -7.85%.

Take `Nc1ccc(S(=O)(=O)c2ccc(N)cc2)cc1`: the max response is -3.88%.

The nature of the next assay: qHTS assay for cell viability of HEK293 cells (AID 743288). Note: nearly all actives have a fitted effect of over 50% in size. The conditions noted are these: ATP luminescence (CellTiter-Glo), 18 h, active compounds read low. In outline: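 HEK293 parental, 2,000 cells/well; ≥5 h pre-incubation 37 C; pintool compound addition; 18 h, 37 C; CellTiter-Glo 30 min RT; luminescence read.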
`Cc1c(N(C)C)c(=O)n(-c2ccccc2)n1C`: the max response was 1.77% and -15.3%.

For `COC(=O)c1ccc(O)cc1`, the max response was 1.25%.

For `CCCCCC(N)=O`, the max response is 7.6%.

For `CCCCOC(=O)c1ccc(N)cc1`, the max response was 3.29%.

As to `O=C(O)CCCCC1CCSS1` (configuration not stated), the max response is -11.1% and -8.74%.

Take `CCCCCCCC(=O)OCC(COC(=O)CCCCCCC)OC(=O)CCCCCCC`: the max response was -8.85%.

On to `CCCC(O)C(CC)CO` (configuration not stated), for which the max response is -0.929%.

For `O=C1C(c2[nH]c3ccccc3c2O)=Nc2ccccc21`, the max response was 1.4%.

As for `Cc1cccc(Nc2ccccc2C(=O)O)c1C`, the max response is 2.21%.

With `CC(=O)OCC(COC(C)=O)OC(C)=O`, the max response is 2.21% and 6.16%.

As for `FC(F)(F)C(Cl)Br` (configuration not stated), the max response was 6.13%.

Consider `O=C(OOC(=O)c1ccccc1)c1ccccc1`, for which the max response is -11.7%.

Turning to `C=CCNC(N)=S`, the max response is -7.7%.

For the compound `CC[N+](CC)(CC(=O)Nc1c(C)cccc1C)Cc1ccccc1`, the max response was -11.2%.

For the compound `CCN(CC)C(=O)c1cccc(C)c1`, the max response is 4.9% and -5.34%.

Turning to `Cc1cc(C)nc(NS(=O)(=O)c2ccc(N)cc2)n1`, the max response was 2.28% and -2.43%.

With `O=C(c1ccccc1)C(O)c1ccccc1` (configuration not stated), the max response is 0.203% and -6.25%.

As to `O=C1c2cccc(O)c2C(=O)c2c(O)cccc21`, the max response was -10.2%.

Consider `COc1ccc(O)cc1`, for which the max response is -0.79%.

As to `Cc1c(C(=O)NCCO)[n+](=O)c2ccccc2n1[O-]`, the max response is -4.66%.

In the case of `CC(=O)Nc1cccc(O)c1`, the max response was -4.32%.

Take `CC(=O)Nc1ccccc1`: the max response was -0.588%.

On to `OC[C@@H](O)[C@@H](O)[C@H](O)[C@H](O)CO`, for which the max response was -10.6%.

For `Cc1ccc(C(C)C)c(O)c1`, the max response was -16.2%.

Regarding `CC(C)=CCC/C(C)=C/CO`, the max response was 0.933%.

Consider `CC1CC(OC(=O)c2ccccc2O)CC(C)(C)C1` (configuration not stated), for which the max response was -5.44%.

`Cc1cc(O)cc(C)c1Cl`: the max response is -9.96%.

Consider `CC(=O)Nc1ccc(C(=O)O)cc1`, for which the max response is -10.3%.

For `CC(=O)NS(=O)(=O)c1ccc(N)cc1`, the max response is -3.22%.

On to `CCCCCCCCCCCCCCCCCCO`, for which the max response was -6.21%.

In the case of `Nc1ccc(S(=O)(=O)c2ccc(N)cc2)cc1`, the max response is -5.62% and -11.7%.

As to `Cc1cc(=O)[nH]c(=S)[nH]1`, the max response is -3.4%.

A short description of a further assay: qHTS assay for cell viability of the p53RE-bla HCT-116 cell line (AID 743292). Note: nearly all actives have a fitted effect of over 55% in size. The conditions noted are these: p53RE-bla HCT-116 viability, ATP luminescence, 16 h; series mostly up to 95 µM. In a few lines:
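In this qHTS counter-screen, metabolically competent p53RE-bla HCT-116 cells were counted via their ATP content. Compounds were applied for 16 h at 37 C and luciferase-coupled luminescence was measured.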
For the compound `Cc1c(N(C)C)c(=O)n(-c2ccccc2)n1C`, the compound was classed as inactive.

With `COC(=O)c1ccc(O)cc1`, the compound was classed as inactive.

On to `CCCCCC(N)=O`, for which the compound was called inactive.

On to `CCCCOC(=O)c1ccc(N)cc1`, for which the outcome was inactive.

In the case of `O=C(O)CCCCC1CCSS1` (configuration not stated), the result was inactive.

With `CCCCCCCC(=O)OCC(COC(=O)CCCCCCC)OC(=O)CCCCCCC`, the compound was classed as inactive.

`CCCC(O)C(CC)CO` (configuration not stated): the compound was classed as inactive.

As to `O=C1C(c2[nH]c3ccccc3c2O)=Nc2ccccc21`, the result was inactive.

As for `Cc1cccc(Nc2ccccc2C(=O)O)c1C`, the compound was called inactive.

For `CC(=O)OCC(COC(C)=O)OC(C)=O`, the compound was called inactive.

As to `FC(F)(F)C(Cl)Br` (configuration not stated), the compound was called inactive.

In the case of `O=C(OOC(=O)c1ccccc1)c1ccccc1`, the call was inactive.

`C=CCNC(N)=S`: the compound was called inactive.

Take `CC[N+](CC)(CC(=O)Nc1c(C)cccc1C)Cc1ccccc1`: the compound was classed as inactive.

Turning to `CCN(CC)C(=O)c1cccc(C)c1`, the call was inactive.

For the compound `Cc1cc(C)nc(NS(=O)(=O)c2ccc(N)cc2)n1`, the compound was classed as inactive.

Consider `O=C(c1ccccc1)C(O)c1ccccc1` (configuration not stated), for which the call was inactive.

On to `O=C1c2cccc(O)c2C(=O)c2c(O)cccc21`, for which the result was inactive.

For the compound `COc1ccc(O)cc1`, the outcome was inactive.

Consider `Cc1c(C(=O)NCCO)[n+](=O)c2ccccc2n1[O-]`, for which the outcome was inactive.

As for `CC(=O)Nc1cccc(O)c1`, the compound was classed as inactive.

Turning to `CC(=O)Nc1ccccc1`, the outcome was inactive.

On to `OC[C@@H](O)[C@@H](O)[C@H](O)[C@H](O)CO`, for which the call was inactive.

Regarding `Cc1ccc(C(C)C)c(O)c1`, the compound was classed as inactive.

For `CC(C)=CCC/C(C)=C/CO`, the compound was classed as inactive.

As to `CC1CC(OC(=O)c2ccccc2O)CC(C)(C)C1` (configuration not stated), the result was inactive.

With `Cc1cc(O)cc(C)c1Cl`, the outcome was inactive.

Consider `CC(=O)Nc1ccc(C(=O)O)cc1`, for which the outcome was inactive.

As to `CC(=O)NS(=O)(=O)c1ccc(N)cc1`, the result was inactive.

In the case of `Nc1ccc(S(=O)(=O)c2ccc(N)cc2)cc1`, the outcome was inactive.

As for `Cc1cc(=O)[nH]c(=S)[nH]1`, the compound was called inactive.

Values taken from PubChem BioAssay (NCATS).
